Results: PubChem BioAssay AID1567 (National Center for Advancing Translational Sciences (NCATS), 2009)
Inconclusive results are not listed. Unmarked numbers belong to inactive results. The source made the active and inactive calls. Calls come from the whole dose curve; as a rule, active = well fitted inhibition curve with a large enough effect; inconclusive = small, poorly fitted or top-dose-only effect, or effect the other way; inactive = no such curve, though single readings can be large or run the other way.

Each compound was assayed against Thyroid hormone receptor beta (Homo sapiens) (UniProt P10828) (assay: Cell-based Gene Reporter Secondary Assay to Characterize qHTS Inhibitors of the Interaction of Thyroid Hormone Receptor and Steroid Receptor Coregulator 2). Settings: WRO cells TRbeta TRE-luciferase, T3-stimulated, 16 h; series mostly up to 29.9 µM; activity change, negative = inhibition: at the top concentration.
Excerpt: NIH Molecular Libraries Probe Production Network [MLPCN] NIH Chemical Genomics Center [NCGC] MLPCN Grant: DK058080 Assay Provider: R. Kip Guy, St. Jude Children's Research Hospital NCGC Assay Overview: Thyroid receptor (TR) regulates many homeostatic processes including basal metabolism, cardiovascular function, body weight, and lipid trafficking. TR modulators are potential therapeutics for obesity and hyperlipidemias but current thyroid analogs have undesirable side effects, particularly cardiac stimulation. This secondary assay characterized selected actives identified in the qHTS for Inhibitors of the Interaction of Thyroid Hormone Receptor and Steroid Receptor Coregulator 2. The human follicular thyroid carcinoma cell line WRO (kindly provided by Dr. M. D. Ringel) stably expresses TRbeta and a luciferase reporter gene fused to TR response element. The addition of T3 ligand elevates expression of the TRE luciferase reporter. This assay measures the transcriptional activity of compounds.
NCGC Assay Protocol Summary: Cells were maintained in RPMI 1640 culture medium supplemented with 10% heat-inactivated FBS, 0.33 mg/ml hygromycin, 0.33 mg/ml geneticin, 50 units/ml penicillin, 50 ug/ml streptomycin. Cells were harvested and resuspended at 330,000 cells/ml in assay medium (50% DMEM 50% F-12 medium without Phenol-Red (Cellgro #16-405-CV), L-glutamine, 10% heat inactivated and charcoal treated FBS, 100 uM non-essential amino acid, 50 units/ml penicillin, 50 ug/ml streptomycin). Cells were dispensed at 10,000 cells/30 ul/well into 384 well plates (Corning 3917) and incubated 12 h at 37 C and 5% CO2. Compounds and T3 (100nM final concentration) were added using a pin tool and plates were incubated 16 h incubation at 37 C and 5% CO2. Following incubation, plates were equilibrated at ambient temperature for 30 min, 30 ul of Bright-Glo (Promega) was added and luminescence was detected by an EnVision (PerkinElmer).

Thyroid hormone receptor beta (Homo sapiens), sequence (P10828 whole entry, looked up): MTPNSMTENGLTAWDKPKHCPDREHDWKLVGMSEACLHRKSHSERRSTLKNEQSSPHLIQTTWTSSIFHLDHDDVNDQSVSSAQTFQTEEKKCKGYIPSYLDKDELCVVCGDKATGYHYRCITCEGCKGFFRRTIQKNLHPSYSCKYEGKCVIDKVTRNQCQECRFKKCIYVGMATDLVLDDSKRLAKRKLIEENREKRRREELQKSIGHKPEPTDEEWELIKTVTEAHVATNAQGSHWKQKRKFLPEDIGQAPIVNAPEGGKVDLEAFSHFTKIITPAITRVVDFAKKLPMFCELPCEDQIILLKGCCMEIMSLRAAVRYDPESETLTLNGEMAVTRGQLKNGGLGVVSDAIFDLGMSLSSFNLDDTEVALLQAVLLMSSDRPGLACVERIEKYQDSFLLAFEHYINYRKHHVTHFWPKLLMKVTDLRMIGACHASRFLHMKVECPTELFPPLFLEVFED

SMILES	activity change, negative = inhibition	Potency
O=C(O)[C@H]1CN(CCCP(=O)(O)O)CCN1	-100% [at 59.9 µM]	–
Nc1cnccc1C(=O)O	-3.24%	–
O=c1cc(C23CC4CC(CC(C4)C2)C3)[nH][nH]1	11.1%	–
CCc1ccc2c(c1)c1nc(C)sc1n2CC	17.3%	–
CCC(NC(=O)Nc1ccc(O)cc1)(C(F)(F)F)C(F)(F)F	9.95%	–
CC1=NN(Cc2ccccc2)C(=O)C1	23.4%	–
O=C(NNc1cc(N2CCOCC2)nc(N2CCOCC2)n1)c1ccc([N+](=O)[O-])cc1	-19.3%	–
CN1N=C(C(C)(C)C)CC1=O	8.94%	–
Cc1ccc(-c2nc(S(=O)(=O)c3ccc(F)cc3)c(SCC(=O)NCC3CCCO3)o2)cc1 (stereo not given)	-6.71%	–
C=CCNC(=O)/C(C#N)=C\c1cc(Cl)c(OCC)c(OC)c1	-29.7%	–
Cc1ccc(OC(=S)Nc2ccc(O)cc2)cc1	-22%	–
Nc1cccnc1Sc1cc(Cl)c(Cl)cc1Cl	-26.2%	–
CCOc1cc(C(c2c(C)[nH][nH]c2=O)c2c(C)[nH][nH]c2=O)ccc1OS(=O)(=O)c1ccc(C)cc1	18.7%	–
COc1cc(NC(C)CCCN)c2ncccc2c1 (stereo not given)	–	22.4 µM (active)
O=C(Nc1nc2ccc(Cl)cc2s1)c1ccc(N2CCCCC2)c([N+](=O)[O-])c1	19.6%	–
CCC(CNc1cc(OC)cc2cccnc12)NC1CCCCC1 (stereo not given)	–	6.31 µM (active)
COc1cc(NCCCC(C)N)c2ncccc2c1 (stereo not given)	–	3.16 µM (active)
CCOc1ccc(NC(=O)C(c2ccccn2)N(C(=O)CCl)c2ccc(F)cc2)cc1 (stereo not given)	-6.26%	–
CN1c2ccccc2C(C)(C)C12C=Nc1c(cc(N3CCOCC3)c3ccccc13)O2 (stereo not given)	13.7%	–
CC1=NN(c2ccc(F)cc2)C(=O)C1C(c1cccc(O)c1)c1c(C)[nH]n(-c2ccc(F)cc2)c1=O (stereo not given)	-12.9%	–

SMILES	activity change, negative = inhibition	Potency
Cn1c(NNC(=O)c2c(F)cccc2F)cc(=O)n(C)c1=O	1.12%	–
CCOC(=O)c1cnc2nc(NCc3ccc(OC)c(OC)c3)[nH]n2c1=O	-0.994%	–
C=CCSc1nnc2n(-c3ccccc3OC)c(=O)c3c4c(sc3n12)CCC4	0.913%	–
CN(C)c1cc(Cl)c2nonc2c1N	15.2%	–
Cc1ccc2c(CC(=O)Nc3c(C(=O)c4ccc(F)cc4)oc4ccccc34)coc2c1C	23.4% [at 59.9 µM]	–
Cc1cccc(S(=O)(=O)c2cn(Cc3ccccc3)c3cc(N4CCC(C)CC4)c(F)cc3c2=O)c1	0.761% [at 59.9 µM]	–
COc1ccc(-c2nc(CS(=O)CC(=O)NCc3ccccn3)c(C)o2)cc1 (stereo not given)	-2.31%	–
Nc1cc(-c2ccncc2)c[nH]c1=O	–	14.1 µM (active)
CCSc1ncc(Cl)c(C(=O)Nc2nc3ccc(OC)cc3s2)n1	-4.44% [at 59.9 µM]	–
CN1c2ccccc2C(C)(C)C12C=Nc1c(ccc3ccccc13)O2 (stereo not given)	–	4.47 µM (active)
CN1CCc2ccc3c4c2[C@]1(C)Cc1cccc(c1-4)OCO3	–	7.94 µM (active)
CCOc1cc(N2CCOCC2)c(OCC)cc1NC(C)C(=O)N1CCN(CC)CC1 (stereo not given)	12%	–
CCOC(=O)C(NC(=O)Nc1ccc(O)cc1)(c1ccccc1)C(F)(F)F (stereo not given)	24.2%	–
Cn1cc(/C=C2\SC(=S)N(NC(=O)c3ccccc3)C2=O)c2ccccc21	2.16%	–
CC(NC(=O)Nc1ccc(O)cc1)(C(F)(F)F)C(F)(F)F	-0.554%	–
COc1ccc2ccc3c(c2c1)N=CC1(O3)N(C)c2ccccc2C1(C)C (stereo not given)	-22.8%	–
Cc1cc(C)cc(OCC(=O)NCCc2nc3ccccc3[nH]2)c1	6.99% [at 59.9 µM]	–
Cc1nnc(SCC(=O)Nc2ccc(N(C)C)cc2)[nH]c1=O	7.12% [at 59.9 µM]	–
CCCc1nc2c(=O)n(C)c(=O)nc-2n(C)n1	–	0.794 µM (active)
Cc1nc2ccccc2n2c(O)c(CC(=O)O)cc12	-9.96%	–
